Source: PubChem BioAssay
Sampled rows, rich in hits. Any-hit rate of the full collection: about 18%.
Six1-Eya2 inh: inhibitors of human Six1/Eya2 interaction. Q15475+O00167. AlphaScreen GST-Six1/His-Eya2 binding, biochemical; hits give low values. activity change, % (concentration not given with the values). 0.56% of 360,000 active. AID 651725; in the data active = activity change below about -65%; inconclusive = mostly about -30% to -63%
Target sequence (O00167 whole entry, looked up): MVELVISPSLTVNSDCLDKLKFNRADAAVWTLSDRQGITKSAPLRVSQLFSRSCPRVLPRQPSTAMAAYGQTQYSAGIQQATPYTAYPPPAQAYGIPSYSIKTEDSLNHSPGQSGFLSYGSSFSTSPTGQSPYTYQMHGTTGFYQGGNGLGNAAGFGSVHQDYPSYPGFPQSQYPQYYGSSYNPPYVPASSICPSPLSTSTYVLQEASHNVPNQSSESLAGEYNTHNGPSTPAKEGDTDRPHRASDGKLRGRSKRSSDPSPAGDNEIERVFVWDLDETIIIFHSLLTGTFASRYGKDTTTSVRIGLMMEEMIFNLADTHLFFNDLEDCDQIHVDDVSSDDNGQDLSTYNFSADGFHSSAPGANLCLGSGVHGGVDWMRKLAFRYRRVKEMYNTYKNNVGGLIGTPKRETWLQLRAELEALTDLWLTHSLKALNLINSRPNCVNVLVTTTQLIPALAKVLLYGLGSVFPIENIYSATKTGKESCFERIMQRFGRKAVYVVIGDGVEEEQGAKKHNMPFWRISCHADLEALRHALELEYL
Target sequence (Q15475 whole entry, looked up): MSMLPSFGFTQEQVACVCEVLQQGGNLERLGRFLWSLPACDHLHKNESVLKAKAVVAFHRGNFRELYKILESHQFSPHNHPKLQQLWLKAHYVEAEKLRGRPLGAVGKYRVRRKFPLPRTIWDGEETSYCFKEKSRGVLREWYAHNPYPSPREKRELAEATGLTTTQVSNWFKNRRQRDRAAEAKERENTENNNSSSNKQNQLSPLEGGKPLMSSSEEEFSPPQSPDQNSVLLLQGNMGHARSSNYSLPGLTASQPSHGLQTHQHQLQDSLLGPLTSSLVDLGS
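Homogeneous AlphaScreen proximity assay pairing GST-Six1 with His-tagged Eya2 (added as 5X mix: 250 nM and 500 nM) in 50 mM Tris pH 8.0, 300 mM NaCl, 1 mM TCEP. Glutathione donor and nickel acceptor beads; 1 h, 37 °C, dark.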
TDP1 cell noCPT: qHTS for Inhibitors of human tyrosyl-DNA phosphodiesterase 1 (TDP1): qHTS in cells in absence of CPT; DT40 Tdp1-/- hTDP1 cells, no CPT, ATP luminescence, 48 h; AID 686978, 2013; 15% of 420,000 active; Potency, µM (highest dose often 46.2 µM), without a hit: top-dose activity change, negative = growth inhibition, hits mostly inhibitors; also: potency is read from the fitted curve at half-maximal effect; nearly all actives have a fitted effect of over 55% in size
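Cells were dispensed at 400 per well, compounds added by pin tool, plates incubated ≥48 hr at 37 °C, then CellTiter-Glo added for 30 min at room temperature before luminescence reading. Line: DT40 Tdp1-/- complemented with hTDP1; camptothecin omitted.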
TDP1 block: blocks human tyrosyl-DNA phosphodiesterase 1; Q9NUW8; recombinant TDP1, AlphaScreen DNA substrate cleavage; Potency, µM (top dose mostly 130 µM), for inactives: at the highest dose activity change, negative = inhibition, hits mostly inhibitors; 0.28% of 350,000 active; AID 485290; also: potency is read from the fitted curve at half-maximal effect; nearly all actives have a fitted effect of over 40% in size
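Here, a 5' biotin and 3' phosphotyrosine-FITC DNA oligonucleotide reports Tdp1 activity: intact substrate bridges AlphaScreen beads, while cleavage leaves a 3' phosphate and drops signal. All incubations at room temperature.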
DT40 TDP1 CPT: growth inhibition of DT40 Tdp1-/-;hTDP1 cells with camptothecin (screen for TDP1 inhibitors); chicken DT40 Tdp1-/-;hTDP1 cells + 20 nM CPT, ATP luminescence, 48 h; Potency, µM (highest dose often 46.2 µM), for inactives: top-dose activity change, negative = growth inhibition, usual class: inhibitors; 12% of 420,000 active; AID 686979; also: potency is read from the fitted curve at half-maximal effect; nearly all actives have a fitted effect of over 55% in size
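Cell growth measured by CellTiter-Glo luminescence after a minimum 48 h, 37 C compound exposure with 20 nM CPT in Tdp1-knockout DT40 cells stably expressing hTDP1, seeded 400/well; qHTS titration format.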
CtBP-E1A inh: inhibitors of CtBP/E1A interaction; AlphaScreen GST-E1A/His-CtBP binding, 1536-well; hits give low values; activity change, % (no concentration beside the values); 0.49% of 340,000 active; AID 651724; in the data active = activity change below about -65%; inconclusive = mostly about -30% to -63%
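Homogeneous bead-based format: GST-tagged E1A captured on glutathione donor beads, His-tagged CtBP on nickel acceptor beads; compounds precede bead addition by 2 h at 37 °C.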
IL1B secr inh: inhibitors of inflammasome signaling (IL-1 beta secretion) | activity change, % at 57.5 µM | THP-1 LPS/ATP IL-1B secretion, AlphaLISA, 16 h; hits give low values | 4.7% of 360,000 active; in the data active = activity change below about -50%; inconclusive = mostly about -30% to -49%
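Secreted IL-1B measured by AlphaLISA bead assay after 16 h compound exposure of THP-1 cells; compounds (final up to 57.5 uM) added 1 h before LPS (250 ng/mL) and ATP (1.25 mM) stimulation; lower signal means less secretion.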
* hit, by the source's call; ? = inconclusive; · = no result shown; [ ] = dose if it differs, or a comment. Unless noted, calls follow the shape of the dose curve; as a rule, active = well fitted curve in the direction sought with a large enough effect; inconclusive = small, poorly fitted or top-dose-only effect, or another doubt; inactive = no such curve, though single readings can be large; an effect the other way counts as inactive or inconclusive. % is scaled to controls: 0 for no effect and ±100 for the full control effect.

SMILES | Six1-Eya2 inh | TDP1 cell noCPT | TDP1 block | DT40 TDP1 CPT | CtBP-E1A inh | IL1B secr inh
Nc1ncnc(Nc2ccccn2)c1[N+](=O)[O-] | -9.2 | 23.1µM* | 0.0% | -24.4% | 12.9 | 6.9
COC(c1ccccc1)c1nnc(CCC(=O)N2CCCCCCC2)o1 (stereo not given) | 9.6 | -15.1% | 1.2% | -5.5% | 15.2 | 19.0
COc1ccc2c(c1)c(/C=N/Nc1nc3ccccc3[nH]1)c(C)n2C | ? | ? | 12.8% | 20.6µM* | ? | -97.7*
COc1ccccc1CCc1nnc(CCC(=O)N(C)Cc2ccncc2C)o1 | -7.2 | ? | -5.1% | -22.9% | · | -9.3
COc1cc(/C=N/Nc2ccccn2)ccc1O | -8.2 | -1.5% | · | -6.9% | -10.8 | -0.1
CCN(C(=O)Cn1cnc2onc(-c3ccc(F)cc3)c2c1=O)c1cc(C)ccc1C | · | 20.6µM* | 4.2% | 13µM* | · | ·
CCOC(=O)c1ccc(NC(=O)NCc2ccccc2OC)cc1 | 3.9 | -26.5% | -4.9% | 3.7% | 0.0 | -1.1
CCOC(=O)CC1C(=O)NCCN1c1nc2ccc(C)cn2c(=O)c1/C=C1\SC(=S)N(CC(C)C)C1=O (stereo not given) | 7.0 | ? | · | ? | -18.5 | 30.4
CCCC(=O)Nc1nnc(SCC)s1 | 6.7 | -16.0% | 2.8% | -11.9% | 0.0 | 13.1
O=C(CN1C2=NCCN2c2ccccc21)c1ccco1 | -3.0 | -4.3% | 6.1% | -4.9% | 6.0 | 0.0
COc1cc(-c2nnc(COC(=O)c3ccc([N+](=O)[O-])o3)o2)cc(OC)c1OC | -18.1 | ? | · | ? | -2.6 | 9.3
Cc1cccc(N2CCc3c2nc2ccc(Br)cc2c3N)c1 | -0.2 | ? | 0.0% | ? | -0.1 | -94.1*
Cc1ccc(-c2cn3cccnc3n2)cc1 | 6.0 | -9.8% | 0.0% | 12.4% | 1.8 | -23.9
CCn1c(SCC(=O)NC(C)C(C)C)nc2cc(S(=O)(=O)N3CCOCC3)ccc21 (stereo not given) | -1.5 | -5.9% | 4.8% | 4.4% | 5.4 | 0.0
OCCNc1nc(-c2ccccc2)c2cc(Br)ccc2n1 | 31.9 | ? | · | ? | 5.8 | -14.3
COc1ccc(CCNC(=O)C(C)n2nc(C)c3sc4ccccc4c3c2=O)cc1OC (stereo not given) | · | 18.4µM* | -8.6% | 14.6µM* | · | ·
Cc1ccc2c(COC(=O)C34CC5CC(CC(C5)C3)C4)cc(=O)oc2c1 | -2.0 | ? | 0.0% | ? | 1.7 | 14.6
O=C(CNC(=O)C1COc2ccccc2O1)N/N=C\c1ccccc1Cl (stereo not given) | 6.2 | -11.5% | 3.9% | -9.4% | 4.8 | -1.2
CCOC(=O)C(Cc1ccccc1)NC(=O)CCc1c(C)nc2ncnn2c1C (stereo not given) | 4.7 | -16.1% | 3.1% | ? | 1.9 | -4.7
O=C(O)c1cccc(S(=O)(=O)Nc2ccc(-c3ccccc3)cc2)c1 | -0.8 | 1.3% | -3.5% | 8.0% | -0.3 | 0.5
O=C(NCC1CCN(Cc2ccccc2F)CC1)C1CCCN(c2ncnc3c2nc2n3CCCCC2)C1 (stereo not given) | -4.8 | -6.6% | 1.4% | ? | -0.1 | ?
CCN(c1ccccc1)S(=O)(=O)c1ccc(Oc2ccc([N+](=O)[O-])cc2)nc1 | -10.4 | ? | · | ? | 8.5 | -14.5
Cc1cccc(C(=O)NCCN2CCCC2)c1 | -0.6 | -20.5% | 1.8% | -5.0% | 3.2 | -7.3
COc1ccc(-c2ccc(C(=O)Nc3ccccc3)c3occc23)c(C)c1 | 10.5 | ? | · | 20.6µM* | 14.5 | 0.9
O=C(O)c1cccc(-n2cccc2/C=C2/NC(=O)N(Cc3ccccc3F)C2=O)c1 | -20.1 | ? | 2.82µM* | ? | 6.2 | -9.1
SMILES | Six1-Eya2 inh | TDP1 cell noCPT | TDP1 block | DT40 TDP1 CPT | CtBP-E1A inh | IL1B secr inh
COc1ccc(-c2[nH]ncc2/C=C(/C#N)C(=O)NC2CCCCCC2)cc1 | -4.2 | 18.4µM* | 4.4% | ? | -1.7 | -88.2*
Cc1ccc(NC(=O)CCn2nnc3ccccc32)cc1 | 18.9 | -20.4% | -1.2% | -4.3% | 0.4 | ?
NC(=O)c1ccccc1OCC(=O)N1CCC(Cc2ccccc2)CC1 | 2.9 | 9.2µM* | 1.8% | 7.31µM* | 1.0 | -22.8
O=C(Nc1ccc(-c2noc(CCc3ccccc3)n2)cc1)c1ccco1 | -3.6 | ? | 5.7% | 18.4µM* | 0.8 | -4.9
Cc1ccc(N(C(=O)CNC(=O)c2ccco2)C(C(=O)NC2CCCC2)c2ccncc2)c(C)c1 (stereo not given) | -0.2 | 3.7% | 4.2%[0.0935 µM] | 13.9% | -24.7 | 2.9
CC(O)[C@H]1CN=C(N)N1CCCCC1CCCCC1 (stereo not given in full) | 7.3 | 8.2µM* | 0.0% | 9.2µM* | · | ?
COc1ccc(OC)c(CC(=O)Nc2ccc3c(c2)CCC3)c1 | -2.2 | -26.2% | 4.0%[0.0935 µM] | -4.4% | -10.0 | -0.4
Cc1nn(-c2ccccc2)c(N)c1C1(O)C(=O)N(C(C)C)c2ccccc21 (stereo not given) | 0.5 | 8.2µM* | 0.0% | 6.51µM* | 6.7 | 1.2
COc1ccc(CNC(=O)C(C)n2nc(C)c3sc4ccccc4c3c2=O)cc1OC (stereo not given) | · | 6.51µM* | 5.7% | 6.51µM* | · | ·
C=CCCC(=O)Nc1nc(C)c(-c2csc(Nc3ccc(Cl)cc3Cl)n2)s1 | -11.6 | 14.6µM* | 5.9% | ? | -6.3 | -21.4
CCN(c1ccccc1)S(=O)(=O)c1ccc(OC)c(NC(=O)c2ccccc2OC)c1 | -2.4 | ? | -0.3% | 20.6µM* | 5.8 | 11.5
CC(OC(=O)c1cn(-c2ccccc2)nc1-c1cccnc1)C(N)=O (stereo not given) | -9.6 | -12.8% | 2.7% | -6.3% | 0.0 | -4.1
CCc1ccccc1N(CC(=O)NC1CCCC1)C(=O)CNC(=O)c1cccs1 | -0.3 | -13.1% | 9.1% | -5.6% | 12.6 | 4.7
Nc1cc(=O)[nH]c(SCc2cccc(Cl)c2)n1 | 4.1 | ? | 3.1% | 23.1µM* | 12.3 | 84.3
Cc1n[nH]c(C)c1NC(=O)CN1CCN(S(=O)(=O)c2ccc(C(F)(F)F)cc2)CC1 | 3.2 | 9.9% | · | -23.7% | 0.0 | -23.3
OCc1cnc(SCc2cccc(F)c2)n1Cc1ccc(F)cc1 | · | ? | 5.3% | 20.6µM* | · | ·
